Vif-A3G inh – qHTS for Inhibitors of Vif-A3G Interactions: qHTS; DNA dC->dU-editing enzyme APOBEC-3G (Homo sapiens), Q9HC16; HeLa A3G-eYFP + Vif (tagged APOBEC3G with the HIV-1 protein that degrades it), YFP fluorescence, overnight; Potency, µM (highest dose often 46.1 µM), without a hit: at the highest dose activity, negative = active, usual class: inhibitors; 0.076% of 410,000 active; note: potency is the fitted concentration of half-maximal effect; % is set by controls: 0 for no effect and ±100 for the full control effect; nearly all actives have a fitted effect of over 60% in size
Target sequence (Q9HC16 whole entry, looked up): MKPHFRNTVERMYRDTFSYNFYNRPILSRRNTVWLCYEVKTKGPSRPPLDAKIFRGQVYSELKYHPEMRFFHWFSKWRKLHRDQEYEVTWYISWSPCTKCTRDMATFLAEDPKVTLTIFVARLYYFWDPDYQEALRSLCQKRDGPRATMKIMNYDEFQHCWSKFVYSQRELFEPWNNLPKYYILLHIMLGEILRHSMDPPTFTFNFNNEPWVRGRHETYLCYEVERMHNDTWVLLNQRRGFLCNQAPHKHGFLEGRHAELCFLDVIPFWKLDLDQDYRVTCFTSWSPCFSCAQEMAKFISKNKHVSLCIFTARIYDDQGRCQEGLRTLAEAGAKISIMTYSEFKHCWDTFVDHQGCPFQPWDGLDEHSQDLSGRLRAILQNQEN
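HeLa cells stably expressing Vif and C-terminally eYFP-tagged A3G, seeded overnight at 37 deg C, then exposed to compound by pintool overnight at 37 deg C. Rise in yellow fluorescence (Ex 488/Em 500-530, Acumen) marks blocked Vif-driven A3G degradation.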
Vif-A3F inh – qHTS for Inhibitors of Vif-A3F Interactions: qHTS; HeLa A3F-eYFP + Vif (tagged APOBEC3F with the HIV-1 protein that degrades it), YFP fluorescence increase; Potency, µM (series often up to 46.1 µM), without a hit: top-dose activity, negative = active; 0.2% of 390,000 active; note: potency is the fitted concentration of half-maximal effect; % of control where 0% means no effect; nearly all actives have a fitted effect of over 65% in size
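HeLa cells stably expressing A3F-eYFP plus Vif, plated and incubated overnight at 37 deg C, then exposed to compounds overnight at 37 deg C. Blocked degradation read as raised yellow fluorescence (Ex 488/Em 500-530).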
SW480 rerep – A quantitative high throughput screen for small molecules that induce DNA re-replication in SW480 colon adenocarcinoma cells; SW480 DNA re-replication, Hoechst DNA content imaging, 48 h; Potency, µM (series often up to 46.1 µM), without a hit: top-dose re-replication activation, actives largely listed as activators; 1.8% of 340,000 active; AID 624297, 2012; note: potency is the fitted concentration of half-maximal effect; % of control where 0% means no effect; nearly all actives have a fitted effect of over 55% in size
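Quantitative HTS format with DMSO vehicle controls; 48 hr drug incubation at 37 C, then 40 min Hoechst staining and scanning imager measurement at 405 nm excitation.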
IL-1B inflam inh – qHTS for Inhibitors of Inflammasome Signaling: IL-1-beta AlphaLISA Primary Screen. THP-1 LPS/ATP IL-1B secretion, AlphaLISA, 16 h; stronger effect = lower value. activity change, % at 57.5 µM. 4.7% of 360,000 active. AID 743279, 2014; in the data active = activity change below about -50%; inconclusive = mostly about -30% to -49%; note: % is set by controls: 0 for no effect and ±100 for the full control effect
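THP-1 cells pretreated 1 hr with compounds (up to 57.5 uM final), then stimulated with LPS (250 ng/mL final) plus ATP (1.25 mM final); secreted IL-1B measured by AlphaLISA after 16 hr, decreased signal indicating inhibition.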
MCF10A rerep – A quantitative high throughput screen for small molecules that induce DNA re-replication in MCF 10a normal breast cells | MCF 10A DNA re-replication, Hoechst nuclear intensity, 48 h | Potency, µM (doses to about 46.1 µM), for inactives: at the top dose activity, positive = re-replication, actives largely listed as activators | 2.9% of 350,000 active | AID 624296, 2012; note: potency is the fitted concentration of half-maximal effect; % of control where 0% means no effect; nearly all actives have a fitted effect of over 50% in size
Giardia kill – Small Molecules that selectively kill Giardia lamblia: qHTS; AID 540267, 2011; Giardia lamblia trophozoite viability; 0.15% of 340,000 active; activity change, % at 7.66 µM, hits read low; in the data active = activity change below about -80%; inconclusive = between about -30% and that limit;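 note: parasites exposed to compound for two days anaerobically before the ATP read; % is set by controls: 0 for no effect and ±100 for the full control effect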
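Luminescent ATP signal served as the viability read-out, measured 15-30 min after adding ATP detection reagent to trophozoites that had been incubated with compounds for 48 hrs at 37 deg C anaerobically at 100 cells/well.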
Active calls of the source: *; ? = inconclusive; . = no result shown; [ ] = another dose, or the depositor's remark. Sampled rows, rich in hits. Any-hit rate of the full collection: about 6.9%. Unless noted, calls come from the whole dose curve; as a rule, active = well fitted curve in the direction sought with a large enough effect; inconclusive = small, poorly fitted or top-dose-only effect, or another doubt; inactive = no such curve, though single readings can be large; an effect the other way counts as inactive or inconclusive.

SMILES | Vif-A3G inh | Vif-A3F inh | SW480 rerep | IL-1B inflam inh | MCF10A rerep | Giardia kill
NNC(=O)/C(=C\c1ccco1)NC(=O)c1ccco1 | ? | -14.6% | ? | 97.1 | 20.6µM* | 5.8
Cc1ccc(CN(C(=O)COc2ccccc2Cl)c2ccccn2)o1 | 4.5% | 3.4% | . | . | . | .
O=C(Nc1nc(-c2cccnc2)cs1)c1cccc([N+](=O)[O-])c1 | -1.1% | -14.9% | -5.5% | -8.4 | -4.4% | -2.4
c1ccc(-n2ncc3c(NCC4CCCO4)ncnc32)cc1 (configuration not stated) | -8.1% | 4.8% | -3.4%[9.22 µM] | -13.9 | 28.7% | 17.5
COc1cc(C=C2CCCC(=Cc3ccc(OCC4CO4)c(OC)c3)C2=O)ccc1OCC1CO1 (configuration not stated) | ? | ? | . | -104.5* | . | .
Cc1ccc(Nc2nc(N)c3ccccc3n2)cc1Cl | -6.4% | ? | 8.6% | -97.2* | 2.3% | -14.4
Cc1cccc(C2c3[nH]c4ccccc4c3CCN2C(=O)c2ccc(=O)[nH]c2)n1 (configuration not stated) | -0.8% | 1.0% | ? | 31.9 | -2.0% | -15.9
CCC12CN3CC(CC)(CN(C1)C3c1cc(Br)ccc1OC)C2=O (configuration not stated) | 1.3% | -1.4% | . | . | . | .
CCCCN(CC)CCCNC(=O)CS(=O)(=O)Cc1nc(-c2ccc(C)cc2)oc1C | 4.8% | -6.6% | . | . | . | .
Cc1cncc(C(=O)O)[n+]1[O-] | . | . | 10.1% | . | -7.4% | .
CC1=C(C(=O)Nc2ccc(C)cc2C)C(c2ccccc2F)n2nc(SCC(=O)c3ccc(C)cc3)nc2N1 (configuration not stated) | -2.5% | -7.9% | . | . | . | .
COc1cccc(CNC(=O)CCNS(=O)(=O)c2ccc(Br)s2)c1 | 3.9% | -18.9% | 0.6% | 20.2 | -2.2% | -20.0
O=C(C=Cc1ccc2c(c1)OCO2)c1ccccc1 | -2.5% | -8.4% | ? | -72.2* | 18.4µM* | -13.2
Cc1ccc(S(=O)(=O)CCC(=O)NC2CCCC2)cc1 | -0.7% | 0.0% | 20.6µM* | 6.9 | 1.2% | 6.9
Cc1ccc(NC(=O)c2cc3ccccc3o2)cc1Cl | 0.2% | -10.0% | -88.7% | -51.9* | 12.7% | 4.0
COC(=O)c1ccc(OCC2c3cc(OC)c(OC)cc3CCN2C(=O)Cc2ccccc2)cc1 (configuration not stated) | 1.0% | 6.0% | . | . | . | .
Cc1ccc(S(=O)(=O)Nc2cccc(C(=O)NCC(c3ccco3)N3CCCC3)c2)cc1F (configuration not stated) | -0.5% | 7.1% | 23.1µM* | -27.4 | 20.7% | 0.6
CCN(CC)c1ccc(NC(=O)C2CCN(S(=O)(=O)c3cnc[nH]3)CC2)c(C)c1 | 4.0% | 0.2% | . | . | . | .
Cc1ccc(Cn2ncc(Cl)c(Cl)c2=O)cc1 | ? | 0.6% | ? | -102.6* | ? | -18.7
CN(C)CCCNc1cc(N2CCN(C)CC2)ncn1 | 0.6% | . | . | . | . | .
CCC(Sc1ncnc2sc3c(c12)CCCC3)C(=O)OCC(C)C (configuration not stated) | -2.1% | 2.3% | . | . | . | .
CCOc1cc(/C=C/c2cccc[n+]2C)ccc1OCC(=O)Nc1ccc(C)cc1 | 10.3% | -1.5% | -5.1% | -70.5* | 12.0% | -6.6
O=C(Nc1ccc(Br)cc1)N1CCc2ccccc2C1 | 0.0% | -2.2% | -1.5% | -83.4* | 10.3% | -14.3
CCOC(=O)N1CCN(c2c(NCc3ccc(F)cc3)c(=O)c2=O)CC1 | ? | -15.7% | 3.26µM* | 41.5 | ? | 10.9
COc1cccc(-c2csc(N3CCN(C(=S)Nc4ccccc4)CC3)n2)c1 | -0.6% | -5.2% | 3.5% | -8.7 | 4.0% | -2.7
SMILES | Vif-A3G inh | Vif-A3F inh | SW480 rerep | IL-1B inflam inh | MCF10A rerep | Giardia kill
Cc1ccc(S(=O)(=O)N2CCCCC2)cc1C(=O)N(C)CC(=O)Nc1ccc(Cl)c(C(F)(F)F)c1 | -4.6% | 2.0% | ? | -56.3* | 23.1µM* | 4.2
CCCCCOc1ccc(CSC(=N)N)cc1[N+](=O)[O-] | -16.7% | -15.6% | ? | -105.2* | ? | -1.2
N#C/C(C(=O)NCc1ccco1)=C1/SC=C(c2ccccc2)N1c1ccccc1 | 1.2% | 2.1% | 29.1µM* | 0.0 | ? | -6.1
O=C(CN1C(=O)NC2(CCCc3ccccc32)C1=O)c1ccc(Br)cc1 (configuration not stated) | 0.5% | -8.8% | ? | -8.1 | 12.7% | -9.4
Cc1ccc(-c2csc(NC(=O)C[n+]3cc(-c4ccccc4)n4c3CCC4)n2)cc1 | -11.4% | 1.8% | ? | -87.4* | 11.0% | -19.2
CCOc1ccccc1N(C(=O)c1snc(C(N)=O)c1N)C(C(=O)NCc1ccccc1)c1ccc(O)cc1 (configuration not stated) | -6.3% | 8.8% | ? | -67.4* | ? | -13.0
CC1Cc2ccccc2N1C(=O)CSc1nn2c(=O)c(C(C)(C)C)nnc2s1 (configuration not stated) | -27.6% | 10.6% | -0.5% | -96.4* | ? | 4.1
O=c1[nH]/c(=C/c2ccc3c(c2)OCO3)c(=O)[nH]/c1=C\c1ccc2c(c1)OCO2 | 4.9% | . | . | . | . | .
CCCn1c(/C=C/c2ccccc2)nc2ccccc21 | -5.8% | 2.1% | ? | -20.8 | 23.1µM* | -8.3
O=C1CCCC2=C1C(c1ccncc1)c1c(nc(SCc3ccccc3)[nH]c1=O)N2 (configuration not stated) | -3.4% | 5.7% | -11.2% | -51.5* | 17.1% | -12.5
CCOc1ccc(CCNC(=O)CCCc2nnc3n(CC(C)C)c(=O)c4sccc4n23)cc1 | -1.0% | -1.5% | . | . | . | .
CC1=C(C(=O)N(C)C)CC(CC(=O)NCC2CCCCC2)C(=O)N1Cc1ccc(C(C)(C)C)cc1 (configuration not stated) | -0.3% | 0.0% | . | -21.6 | . | .
C=C(NNC(C)=O)c1ccc(O)cc1 | 2.4% | . | . | . | . | .
Cc1ccccc1Nc1c(-c2ccc(N3CCOCC3)cc2)nc2ccc(Br)cn12 | 3.4% | -8.7% | . | . | . | .
COCCOCCn1c(/C=C/c2ccccc2)nc2ccccc21 | -5.0% | 0.3% | -11.7% | -3.3 | 0.2% | -7.5
CNC(=O)C1(C(F)(F)F)CC(CCCO)CCCO1 (configuration not stated) | 1.6% | . | . | . | . | -6.6
O=C(NNC(=O)C1CCCCC1)c1cnccn1 | 4.5% | 0.5% | -4.6% | 8.7 | -4.5% | -13.8
CC(=O)c1ccc2cccc3c2c1N=CN3C | 12.6µM* | ? | ? | -59.2* | 1.6% | -1.3
C[N+](C)(C)c1ccc(/C=C/c2ccnc3ccccc23)cc1 | 7.5% | . | . | . | . | .
COc1ccc(/C=C/C(=O)c2ccccc2)cc1Cn1nnc2ccccc21 | ? | -24.4% | ? | -99.3* | 11.6µM* | 3.5

Compound activity deposited in PubChem by National Center for Advancing Translational Sciences (NCATS).
